Laboratory results reported in PubChem BioAssay (NCATS).
Unmarked numbers belong to inactive results. Records with an inconclusive call do not appear. A call without a number means that no potency is given here. The source made the active and inactive calls. Unless noted, calls come from the whole dose curve.

How the values were obtained:
[1] = target: Androgen receptor (Homo sapiens) (UniProt P10275); test: qHTS assay for small molecule agonists of androgen receptor signaling (AID 588515; active = well fitted curve in the direction sought with a large enough effect in the signal ratio, with a control signal flat; the % refers to the signal ratio); conditions: AR-UAS-bla HEK293, beta-lactamase ratio, agonist 16 h; activation: stronger effect = higher value
Androgen receptor (Homo sapiens), sequence (P10275 whole entry, looked up): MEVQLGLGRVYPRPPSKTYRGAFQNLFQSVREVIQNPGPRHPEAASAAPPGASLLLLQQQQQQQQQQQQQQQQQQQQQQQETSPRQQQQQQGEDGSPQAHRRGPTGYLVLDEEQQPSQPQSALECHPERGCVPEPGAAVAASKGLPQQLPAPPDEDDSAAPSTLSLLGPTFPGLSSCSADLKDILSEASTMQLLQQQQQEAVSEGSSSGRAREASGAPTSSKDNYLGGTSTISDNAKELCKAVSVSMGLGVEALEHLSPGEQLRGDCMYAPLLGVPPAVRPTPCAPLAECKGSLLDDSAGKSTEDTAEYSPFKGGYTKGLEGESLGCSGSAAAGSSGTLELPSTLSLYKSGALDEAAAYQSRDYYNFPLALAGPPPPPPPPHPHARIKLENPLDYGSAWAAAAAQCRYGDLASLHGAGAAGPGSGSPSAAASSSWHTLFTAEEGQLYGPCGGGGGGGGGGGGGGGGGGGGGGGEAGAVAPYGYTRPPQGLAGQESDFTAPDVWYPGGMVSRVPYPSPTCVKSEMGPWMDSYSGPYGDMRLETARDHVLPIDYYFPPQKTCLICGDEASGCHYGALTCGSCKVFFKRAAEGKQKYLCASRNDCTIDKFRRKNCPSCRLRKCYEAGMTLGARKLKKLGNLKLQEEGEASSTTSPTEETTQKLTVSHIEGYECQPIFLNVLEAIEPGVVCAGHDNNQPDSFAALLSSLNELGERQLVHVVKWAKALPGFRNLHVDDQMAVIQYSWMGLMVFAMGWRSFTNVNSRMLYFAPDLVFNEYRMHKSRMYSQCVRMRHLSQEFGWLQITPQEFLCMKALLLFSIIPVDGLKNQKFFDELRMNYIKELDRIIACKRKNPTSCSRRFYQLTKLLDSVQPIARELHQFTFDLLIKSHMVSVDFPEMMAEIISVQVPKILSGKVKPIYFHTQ
Method in brief: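 EC50 and efficacy came from Hill fits of titrations (up to 92 uM) normalized to 30 nM R1881 as 100% and DMSO as 0%. Compound exposure was 16 h at 37 C on AR-UAS-bla HEK293 cells, with a 405/460/530 nm CCF4 fluorescence read.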

[2] = target: Androgen receptor (Homo sapiens) (UniProt P10275); test: qHTS assay for small molecule antagonists of androgen receptor signaling (AID 588516; active = well fitted curve in the direction sought with a large enough effect in the signal ratio, with a control signal flat, not every such curve was filed as active; the % refers to the signal ratio)
Method in brief: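 Compounds tested in titration against 10 nM R1881 in AR-responsive bla reporter HEK 293 cells; CCF4 fluorescence (460/530 nm) after 16 h exposure gave IC50 and efficacy.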

[3] = target: Bile acid receptor (Homo sapiens) (UniProt Q96RI1); test: qHTS assay for small molecule antagonists of farnesoid X receptor signaling (AID 588526)
Bile acid receptor (Homo sapiens), sequence (Q96RI1 whole entry, looked up): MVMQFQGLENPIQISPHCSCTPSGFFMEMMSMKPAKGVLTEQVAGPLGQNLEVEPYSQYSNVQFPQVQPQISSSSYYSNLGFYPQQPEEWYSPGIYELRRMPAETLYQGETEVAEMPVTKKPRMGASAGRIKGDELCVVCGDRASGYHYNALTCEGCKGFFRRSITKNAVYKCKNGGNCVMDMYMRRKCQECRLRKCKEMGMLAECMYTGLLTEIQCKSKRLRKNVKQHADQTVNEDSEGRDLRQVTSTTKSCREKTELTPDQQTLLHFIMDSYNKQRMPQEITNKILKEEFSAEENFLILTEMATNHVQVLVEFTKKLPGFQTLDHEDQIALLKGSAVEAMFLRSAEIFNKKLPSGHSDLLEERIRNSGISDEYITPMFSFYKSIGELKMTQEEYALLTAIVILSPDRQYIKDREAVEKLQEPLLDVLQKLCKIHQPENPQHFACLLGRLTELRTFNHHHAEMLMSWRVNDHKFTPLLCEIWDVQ
Method in brief: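 Concentration-response titrations were fitted to the Hill equation for half-maximal inhibition and maximal response, with data normalised to 50 uM chenodeoxycholic acid and DMSO control wells. Cells: FXR-UAS-bla HEK293T, dialyzed FBS.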

[4] = target: Glucocorticoid receptor (Homo sapiens) (UniProt P04150); test: qHTS assay for small molecule agonists of glucocorticoid receptor signaling (AID 588532; active = well fitted curve in the direction sought with a large enough effect in the signal ratio, with a control signal flat; the % refers to the signal ratio); conditions: HeLa MMTV-bla, beta-lactamase ratio, agonist, 18 h; stronger effect = higher value; percent of dexamethasone control, DMSO zero
Glucocorticoid receptor (Homo sapiens), sequence (P04150 whole entry, looked up): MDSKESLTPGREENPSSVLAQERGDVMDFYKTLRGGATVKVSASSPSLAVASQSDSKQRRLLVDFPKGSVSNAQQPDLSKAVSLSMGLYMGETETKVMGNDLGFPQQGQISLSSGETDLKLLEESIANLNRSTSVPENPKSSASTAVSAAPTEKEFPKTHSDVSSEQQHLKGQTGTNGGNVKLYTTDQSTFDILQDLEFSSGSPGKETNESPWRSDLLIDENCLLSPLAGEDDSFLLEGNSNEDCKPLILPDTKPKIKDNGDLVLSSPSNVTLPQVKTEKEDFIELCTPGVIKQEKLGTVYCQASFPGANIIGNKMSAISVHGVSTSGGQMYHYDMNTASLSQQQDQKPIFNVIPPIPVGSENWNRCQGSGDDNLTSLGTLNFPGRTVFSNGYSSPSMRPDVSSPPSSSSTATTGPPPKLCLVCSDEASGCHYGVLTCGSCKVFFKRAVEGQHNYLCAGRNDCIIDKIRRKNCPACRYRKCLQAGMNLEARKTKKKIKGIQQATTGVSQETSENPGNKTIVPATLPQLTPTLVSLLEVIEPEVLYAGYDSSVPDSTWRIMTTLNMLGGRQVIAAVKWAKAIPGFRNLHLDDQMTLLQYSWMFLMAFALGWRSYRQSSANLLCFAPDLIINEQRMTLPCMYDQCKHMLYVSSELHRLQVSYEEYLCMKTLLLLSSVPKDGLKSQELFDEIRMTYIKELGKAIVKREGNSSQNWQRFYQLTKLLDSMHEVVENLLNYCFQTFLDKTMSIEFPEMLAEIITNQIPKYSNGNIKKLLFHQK
Method in brief: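 MMTV-bla HeLa, beta-lactamase reporter; medium with 1% charcoal/dextran-stripped FBS; cpds up to 92 uM, 18 h, 37 C; CCF4 readout 460/530 nm; Hill fit → EC50, efficacy vs 0.1 uM dexamethasone = 100%.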

[5] = target: Glucocorticoid receptor (Homo sapiens) (UniProt P04150); test: qHTS assay for small molecule antagonists of glucocorticoid receptor signaling (AID 588533; active = well fitted inhibition curve with a large enough effect in the signal ratio, with a control signal flat, not every such curve was filed as active; the % refers to the signal ratio;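 note: cells stimulated with 2 nM dexamethasone as agonist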)
Method in brief: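 Antagonist-mode qHTS: compound titrations added to GRE-bla HeLa cells, then dexamethasone 2 nM final; 18 h, 37 C. CCF4 FRET fluorescence normalized to dexamethasone and DMSO; IC50 from Hill fit.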

[6] = target: Peroxisome proliferator-activated receptor gamma (Homo sapiens) (UniProt P37231); test: qHTS assay for small molecule agonists of peroxisome proliferator-activated receptor gamma signaling (AID 588536; active = well fitted curve in the direction sought with a large enough effect in the signal ratio, with a control signal flat, not every such curve was filed as active; the % refers to the signal ratio)
Peroxisome proliferator-activated receptor gamma (Homo sapiens), sequence (P37231 whole entry, looked up): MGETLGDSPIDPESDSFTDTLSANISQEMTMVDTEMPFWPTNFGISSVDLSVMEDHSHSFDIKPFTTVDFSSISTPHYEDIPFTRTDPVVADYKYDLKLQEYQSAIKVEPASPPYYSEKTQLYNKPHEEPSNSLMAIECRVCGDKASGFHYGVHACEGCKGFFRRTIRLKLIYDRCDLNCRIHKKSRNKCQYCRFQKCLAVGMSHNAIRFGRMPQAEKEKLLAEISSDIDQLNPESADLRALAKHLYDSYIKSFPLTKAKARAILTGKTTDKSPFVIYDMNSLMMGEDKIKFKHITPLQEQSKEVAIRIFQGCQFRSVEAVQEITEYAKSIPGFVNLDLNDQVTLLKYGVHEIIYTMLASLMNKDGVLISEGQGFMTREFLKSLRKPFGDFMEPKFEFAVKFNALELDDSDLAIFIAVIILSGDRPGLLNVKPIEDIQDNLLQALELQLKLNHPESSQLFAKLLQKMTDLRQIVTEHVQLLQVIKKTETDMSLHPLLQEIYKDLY
Method in brief: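 Test agents, titrated, stimulated HEK293 UAS-bla cells overnight (16 h, 37 C). Substrate CCF4 was then added for two hours at room temperature before fluorescence reading.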

[7] = qHTS assay for small molecule activators of the p53 signaling pathway (AID 651743; active = well fitted activation curve with a large enough effect in the signal ratio, not every such curve was filed as active; the % refers to the signal ratio; note: series mostly up to about 92 µM); conditions: HCT-116 p53RE-bla, beta-lactamase FRET ratio, 16 h; activation: stronger effect = higher value
Method in brief: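 p53RE-bla HCT-116 cells with a stably integrated beta-lactamase reporter under p53 response elements were plated, rested 5 hours at 37 C/5% CO2, then exposed to compounds in DMSO for 16 hours at 37 C. LiveBLAzer B/G FRET substrate was read after 2 hours at room temperature.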

[8] = target: Peroxisome proliferator-activated receptor gamma (Homo sapiens) (UniProt P37231); test: qHTS assay for small molecule antagonists of peroxisome proliferator-activated receptor gamma signaling (AID 588537; active = well fitted inhibition curve with a large enough effect in the signal ratio, with a control signal flat, not every such curve was filed as active; the % refers to the signal ratio;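 note: reporter cells co-stimulated with 50 nM rosiglitazone agonist during compound treatment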)
Method in brief: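 PPAR-gamma-UAS-bla HEK293 cells (3000/well, 1% charcoal/dextran-stripped FBS) were preincubated 6-6.5 h at 37 C, given titrated compounds, then stimulated with 50 nM rosiglitazone for 16 h. Beta-lactamase activity was read with CCF4 dye; IC50 came from Hill fits.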

[9] = target: Peroxisome proliferator-activated receptor delta (Homo sapiens) (UniProt Q03181); test: qHTS assay for small molecule antagonists of peroxisome proliferator-activated receptor delta signaling (AID 588535; active = well fitted inhibition curve with a large enough effect in the signal ratio, with a control signal flat, not every such curve was filed as active; the % refers to the signal ratio)
Peroxisome proliferator-activated receptor delta (Homo sapiens), sequence (Q03181 whole entry, looked up): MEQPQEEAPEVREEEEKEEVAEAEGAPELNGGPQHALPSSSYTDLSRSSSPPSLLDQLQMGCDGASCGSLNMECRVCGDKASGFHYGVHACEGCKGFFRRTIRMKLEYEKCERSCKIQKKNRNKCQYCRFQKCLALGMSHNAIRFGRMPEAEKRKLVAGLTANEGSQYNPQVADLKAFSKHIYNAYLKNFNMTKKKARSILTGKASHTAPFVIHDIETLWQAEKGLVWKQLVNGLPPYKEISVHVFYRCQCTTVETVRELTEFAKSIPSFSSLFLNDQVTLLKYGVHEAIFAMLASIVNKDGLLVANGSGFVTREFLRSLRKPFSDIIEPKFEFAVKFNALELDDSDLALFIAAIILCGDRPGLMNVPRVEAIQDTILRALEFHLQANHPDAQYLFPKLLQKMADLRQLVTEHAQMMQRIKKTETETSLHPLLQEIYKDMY
Method in brief: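 GeneBLAzer PPAR-delta-UAS-bla HEK293T cells in medium with 2% charcoal/dextran FBS were preincubated 5 hrs at 37 C, then given compounds, incubated 18 hrs at 37 C, and read by CCF4 beta-lactamase fluorescence; IC50 from Hill fits.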

[10] = qHTS assay for small molecule agonists of the antioxidant response element (ARE) signaling pathway (AID 651741; active = well fitted activation curve with a large enough effect in the signal ratio; the % refers to the signal ratio; note: potency is the fitted concentration of half-maximal effect)
Method in brief: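 ARE-bla HepG2 cells (beta-lactamase reporter under ARE control) were plated at 2,000 cells/well, preincubated 5 h at 37 C/5% CO2, then treated with DMSO-dissolved compounds for 16 h at 37 C; LiveBLAzer B/G FRET substrate added, fluorescence read after 2 h at room temperature.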

[11] = target: Cytochrome P450 3A4 (Homo sapiens) (UniProt P08684); test: qHTS Assay for Activators of Cytochrome P450 3A4 (AID 885; active = well fitted curve in the direction sought with a large enough effect; an effect the other way counts as inactive or inconclusive; note: nearly all actives have a fitted effect of over 65% in size)
Cytochrome P450 3A4 (Homo sapiens), sequence (P08684 whole entry, looked up): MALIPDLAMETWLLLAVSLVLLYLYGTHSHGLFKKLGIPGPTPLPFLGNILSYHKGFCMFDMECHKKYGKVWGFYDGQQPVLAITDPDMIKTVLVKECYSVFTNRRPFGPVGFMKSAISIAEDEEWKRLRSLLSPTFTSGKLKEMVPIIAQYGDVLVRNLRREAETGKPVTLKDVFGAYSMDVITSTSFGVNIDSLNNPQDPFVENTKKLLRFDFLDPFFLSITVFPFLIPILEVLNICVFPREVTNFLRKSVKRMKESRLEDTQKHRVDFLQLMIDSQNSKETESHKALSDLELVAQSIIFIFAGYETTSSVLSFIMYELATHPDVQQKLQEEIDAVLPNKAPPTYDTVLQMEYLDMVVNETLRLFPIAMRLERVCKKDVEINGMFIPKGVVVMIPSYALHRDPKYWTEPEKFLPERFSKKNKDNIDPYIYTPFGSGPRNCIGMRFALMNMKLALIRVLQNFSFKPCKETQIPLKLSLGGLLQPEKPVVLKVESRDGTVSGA
Method in brief: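 Steps: enzyme/substrate mix dispensed; compound added, 10 min RT; NADPH regeneration solution added, 60 min RT; luciferin detection buffer stops reaction; 20 min later luminescence measured.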

[12] = target: DNA dC->dU-editing enzyme APOBEC-3G (Homo sapiens) (UniProt Q9HC16); test: qHTS for inhibitors of Vif-A3G interactions: Validation (AID 588379; active = well fitted curve in the direction sought with a large enough effect; an effect the other way counts as inactive or inconclusive)
DNA dC->dU-editing enzyme APOBEC-3G (Homo sapiens), sequence (Q9HC16 whole entry, looked up): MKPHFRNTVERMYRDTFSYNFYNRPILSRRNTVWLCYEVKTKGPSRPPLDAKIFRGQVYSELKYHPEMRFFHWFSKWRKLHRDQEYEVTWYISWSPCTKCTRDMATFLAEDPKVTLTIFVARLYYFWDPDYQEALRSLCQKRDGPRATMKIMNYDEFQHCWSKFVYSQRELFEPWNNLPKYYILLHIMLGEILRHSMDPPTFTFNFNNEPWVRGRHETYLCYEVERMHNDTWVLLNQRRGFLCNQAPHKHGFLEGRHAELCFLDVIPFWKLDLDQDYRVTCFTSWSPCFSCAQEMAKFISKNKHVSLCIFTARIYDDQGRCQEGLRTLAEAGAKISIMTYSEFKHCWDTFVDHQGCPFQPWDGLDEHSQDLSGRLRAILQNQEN
Method in brief: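 HeLa cells stably expressing Vif and A3G-eYFP, 700 cells/well, incubated overnight at 37 deg C, then exposed to compound overnight at 37 deg C. Inhibition of Vif-mediated degradation read as increased yellow fluorescence (Ex 488/Em 500-530) by laser-scanning cytometry.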

| SMILES | activation [1] [%] | outcome [2] | Potency [3] | activation [4] [%] | Potency [5] | outcome [6] | activation [7] [%] | Potency [8] | Potency [9] | Potency [10] | Potency [11] | Potency [12] |
| --- | --- | --- | --- | --- | --- | --- | --- | --- | --- | --- | --- | --- |
| O=C(O)c1ccc2c(c1)C(=O)OC2=O | 5.43 | inactive | inactive | 1.9 | inactive | inactive | -0.551 | – | – | – | – | – |
| O=C(c1ccc(Cl)cc1)c1ccc(Cl)cc1 | 19.9 | inactive | – | – | – | inactive | 1.92 | – | – | – | – | – |
| N[C@@H]1[C@@H](O)[C@H](O)[C@@H](CO)O[C@H]1O | 9.13 | inactive | – | – | – | inactive | -3.01 | inactive | – | – | – | – |
| Cn1c(=O)[nH]c(=O)n(C2CCC(O)CC2)c1=O (centres undefined) | 1.63 | inactive | inactive | -2.18 | inactive | – | 2.9 | inactive | inactive | – | – | – |
| Nc1c(N=Nc2ccc(S(=O)(=O)CCOS(=O)(=O)O)cc2)c(S(=O)(=O)O)cc2cc(S(=O)(=O)O)c(N=Nc3ccc(S(=O)(=O)CCOS(=O)(=O)O)cc3)c(O)c12 | 7.7 | – | inactive | – | – | – | -4.94 | – | inactive | 30.6 µM (active) | – | – |
| Cc1ccc(N=Nc2c(O)ccc3ccccc23)c(C)c1 | -2.14 | inactive | inactive | -16.9 | – | inactive | – | – | – | 7.7 µM (active) | – | – |
| COc1ccc(-c2coc3ccc(OC4OC(COC(C)=O)C(OC(C)=O)C(OC(C)=O)C4OC(C)=O)c(OC(C)=O)c3c2=O)cc1 (centres undefined) | – | – | – | – | – | – | – | – | – | – | inactive | inactive |
| CCc1cccc(C)c1N(C(=O)CS(=O)(=O)O)[C@@H](C)COC | -2.5 | inactive | – | -18.8 | inactive | inactive | 3.16 | inactive | inactive | inactive | – | – |
| C=C(C)C(=O)OCCCCCCCCCCCCCCCC | 10.8 | inactive | – | 0.746 | inactive | – | -3.74 | inactive | inactive | inactive | – | – |
| CCCCCCCOC(=O)c1ccccc1C(=O)OCCCCCCC | -1.72 | inactive | – | -3.48 | inactive | inactive | -3.71 | – | inactive | – | – | – |
| NCCCCCCCCCCCC(=O)O | – | inactive | inactive | 8.75 | inactive | inactive | – | – | inactive | inactive | – | – |
| O=C1CCCC/C=C/CCCCCCCCCO1 | 0.71 | inactive | inactive | -15.4 | inactive | inactive | 0.177 | inactive | inactive | inactive | – | – |
| CNc1nc(=O)n(C2CCC(O)CC2)c(=O)n1C (centres undefined) | – | inactive | inactive | 2.82 | inactive | inactive | 1.92 | inactive | inactive | – | – | – |
| CC1(C)[C@@H](C=C(Cl)Cl)[C@@H]1C(=O)OCc1cccc(Oc2ccccc2)c1 | -22.2 | inactive | – | – | inactive | – | -0.529 | – | inactive | – | – | – |
| CCCCCCCCCCCCCCCCCC(N)=O | 5.45 | inactive | – | -6.09 | inactive | – | 0.913 | – | inactive | – | – | – |
| Cl[Si](Cl)(c1ccccc1)c1ccccc1 | – | – | inactive | 0.877 | inactive | inactive | -1.29 | inactive | inactive | 54.5 µM (active) | – | – |
| CC(C)(C)C1CCC(O)CC1 (centres undefined) | – | – | – | -9.45 | inactive | inactive | – | inactive | – | inactive | – | – |
| OC1CCCCCCCCCCC1 | – | – | – | -19.4 | inactive | inactive | 4.17 | – | inactive | inactive | – | – |
| OCCOCCOCCOCCO | – | – | – | -2.94 | inactive | – | 0.49 | – | inactive | inactive | – | – |
| C=CC(=O)OCC[N+](C)(C)C | – | – | inactive | – | – | inactive | – | – | inactive | inactive | – | – |
| O=C(OCC1CCC2OC2C1)C1CCC2OC2C1 (centres undefined) | – | – | – | -15 | inactive | inactive | – | inactive | inactive | – | – | – |
| C=Cc1ccccc1Br | – | inactive | – | -5.73 | inactive | inactive | -6.55 | – | inactive | inactive | – | – |
| CCCCCCCCCCCCCO | – | – | – | 0.908 | inactive | inactive | -3 | inactive | inactive | 48.6 µM (active) | – | – |
| CCOC(=O)CC(O)(CC(=O)OCC)C(=O)OCC | – | – | – | -0.518 | inactive | inactive | -0.036 | – | – | inactive | – | – |
| C=CCCCCCCCCC=O | – | – | – | 4.91 | inactive | inactive | 3.83 | inactive | inactive | – | – | – |
| CC(C)CCCCCOC(=O)CS | – | – | – | 5.28 | inactive | inactive | – | inactive | – | inactive | – | – |
| O=C(Cl)c1cc(Cl)cc(Cl)c1 | – | – | – | -2.63 | inactive | inactive | -0.691 | inactive | inactive | – | – | – |
| CCCCCCCCCCCCCc1ccccc1 | – | – | inactive | -7.21 | inactive | inactive | 1.08 | inactive | inactive | inactive | – | – |
